# High-throughput results as filed in PubChem BioAssay.
# Shown are actives, neighbours in structure and some others; about 0.5% of the full set was active somewhere.
# E coli growth-1: counter-screen for AddAB inhibitors: E. coli growth inhibition; E. coli V3065 growth, OD600 absorbance, 18 h; inhibition, % at 11.9 µM; actives 0.27% (n = 330,000);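 active means inhibition above the campaign's mean inhibition across all tested compounds plus 3 SD, cut at about 9.9% in these data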;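 further: uninfected addAB+ strain grown without phage in ampicillin broth; 0% = DMSO wells and 100% = ciprofloxacin 0.95 µg/ml wells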
# phage Ecoli inh: E. coli growth loss with phage present; inhibition, % at 11.9 µM; AID 651602; growth absorbance; actives 0.26% (n = 360,000); in the data active means inhibition above about 11%
# Tat export inh: E. coli Tat transport inhibition; E. coli MC4100 TorA-mCherry Tat export, fluorescence; inhibition, % at 10 µM; actives 0.036% (n = 340,000);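 active means mean replicate inhibition at least 50% and at least half of replicates individually reaching 50%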;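 further: exported cargo escapes ClpAP degradation while cytoplasmic cargo is degraded and loses fluorescence; 0% = median of neutral control wells and 100% = median of NaSCN control wells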
# E coli growth-2: E. coli growth inhibition; Escherichia coli growth, OD600, 23 h; stronger effect = lower value; OD600 absorbance (test concentration not listed); actives 0.21% (n = 330,000);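 active means OD600 absorbance below the run mean of sample wells minus 3.6 SD, in any replicate, cut at about 0.56 in these data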
# AddAB inh: less growth of phage-infected E. coli with AddAB. E. coli expressing H. pylori AddAB, absorbance growth. inhibition, % at 11.9 µM. actives 0.29% (n = 330,000); in the data active means inhibition above about 12%;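 further: 0% = vehicle wells of infected cells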
# An asterisk follows results filed as active; / = not tested or not shown.
SMILES,E coli growth-1,phage Ecoli inh,Tat export inh,E coli growth-2,AddAB inh
Cc1ccc(Nc2cc(C)nn2-c2nc(C)cc(=O)[nH]2)cc1,1.9,/,-14.3,0.492*,2.0
Cc1cccc2c1Sc1ccc(Cl)cc1CC2N1CCNCC1 (centres undefined),0.0,/,/,0.394*,3.0
CCOC(=O)NN=Cc1ccc([N+](=O)[O-])o1,/,/,/,0.455*,/
OC(c1cc(C(F)(F)F)nc2c(C(F)(F)F)cccc12)C1CCCCN1 (centres undefined),0.9,6.4,0.5,0.424*,-2.1
N/C(=N\N=Cc1ccc(F)cc1)NN=Cc1ccc(F)cc1,/,/,/,0.417*,/
Clc1ccc2c(c1)c1cc(Cl)ccc1n2CN1CCOCC1,-1.7,1.1,5.5,0.0885*,3.3
OCCC1CC(O)C(O)[C@]2(OCCc3ccccc32)O1 (some centres undefined),/,/,/,0.638,/
O=C(C=Cc1cccc(F)c1)Nc1nccs1,/,/,/,0.691,/
O=C(COC(=O)c1ccccc1)Nc1ncc([N+](=O)[O-])s1,0.3,4.4,0.0,0.597,3.0
Cc1cc(C=Nn2c(COc3ccccc3)nc3ccccc3c2=O)c(O)c([N+](=O)[O-])c1,/,/,/,0.699,/
CC(=O)OCC1=C(C(=O)O)N2C(=O)C(NC(=O)C(C)Cn3nc(C)c(Cl)c3C)C2SC1 (centres undefined),-0.3,1.9,3.5,0.641,-1.0
CC(C)C[C@@H]1CN=C(N)N1C[C@@H]1CCCN1C[C@H](C)N1C[C@@H](Cc2ccccc2)N(CCCC2CCCC2)C1=N,2.6,0.6,-2.1,/,1.9
CC(C)C(CN1CCCC1CN1C(N)=NCC1Cc1ccccc1)N1CC(Cc2ccccc2)N(CCc2ccc(Cl)c(Cl)c2)C1=N (centres undefined),/,/,/,0.0465*,/
COc1cc(/C=C/C(O)=C/C(=O)/C=C/c2ccc(O)cc2)ccc1O,10.1*,10.6,3.8,/,8.5
Cc1ccc(/C=C/C(=O)Nc2ccc(S(N)(=O)=O)cc2)o1,3.5,-0.6,2.4,0.691,2.5
Cc1cc2cc(CCNC(=O)c3ccc(Br)o3)c(=O)[nH]c2cc1C,12.0*,9.6,-6.9,0.645,11.7
COc1ccc2c3c(cccc13)C(=O)N(O)C2=O,-0.5,3.7,-14.7,0.377*,0.3
CCN1/C(=C\c2ccc3cc(C)ccc3[n+]2CC)Sc2cc(C)c(C)cc21,/,8.3,1.9,0.206*,/
CC[n+]1ccc(/C=C/c2ccc(N(C)C)cc2)c2ccccc21,/,-0.8,-299.6,0.347*,/
Cc1cc(-c2n[nH]c(=S)n2N=C/C(Br)=C/c2ccccc2)n[nH]1,/,/,/,0.0585*,/
CC(C)C(NC(=O)c1ccccc1)C(=O)OCC(=O)Nc1ccc2c(c1)OCCO2 (centres undefined),/,/,/,0.715,/
COc1ccc(-c2cccc(C3C4C=CCC[C@@]4(C)C(=O)N3Cc3ccccc3)c2)cc1 (some centres undefined),/,/,/,0.695,/
Cc1ccc(S(=O)(=O)NN=Cc2ccc([N+](=O)[O-])o2)cc1,/,/,/,0.472*,/
Oc1c(CN2CCN(c3ccccc3)CC2)cc(Br)c2cccnc12,4.0,5.3,5.4,0.465*,9.0
CCN(CC)c1ccc(C=NNC(=S)NCc2ccccc2)c(O)c1,/,/,/,0.681,/
SMILES,E coli growth-1,phage Ecoli inh,Tat export inh,E coli growth-2,AddAB inh
O=Cc1ccc(O)c2ncccc12,/,/,0.3,0.093*,/
Cc1ccc(OCC(=O)Nc2ccc3c(c2)CCC3)c([N+](=O)[O-])n1,1.3,4.9,-2.9,0.688,1.2
COc1ccc(C2CC(=O)C=C(c3cccc4c3Oc3ccccc3S4)C2)cc1 (centres undefined),/,/,/,0.693,/
Cc1cc(C)nc(N=C(N)Nc2ccc(-c3ccccc3)cc2)n1,/,/,/,0.526*,/
COc1ccc(C(NC(=O)c2cccnc2)c2cc(Cl)c3cccnc3c2O)cc1OC (centres undefined),23.3*,19.5*,-5.5,0.673,25.4*
COc1nccnc1NS(=O)(=O)c1ccc(N=Cc2c(C)[nH]n(-c3ccc(Cl)cc3)c2=O)cc1,4.7,6.5,/,0.678,3.2
